# Test results reported in PubChem BioAssay (NCATS).
# Results filed as inconclusive are left out. Where a call stands in place of a potency, no number is given. The source made the active and inactive calls. Unless noted, calls follow the shape of the dose curve; as a rule, active = well fitted curve in the direction sought with a large enough effect; inconclusive = small, poorly fitted or top-dose-only effect, or another doubt; inactive = no such curve, though single readings can be large; an effect the other way counts as inactive or inconclusive.
# Tests used:
# [1] = molecular target: Cytochrome P450 3A4 (Homo sapiens) (UniProt P08684); assay: qHTS Assay for Inhibitors and Substrates of Cytochrome P450 3A4 (AID 884); also: nearly all actives have a fitted effect of over 50% in size
# Chain of Cytochrome P450 3A4 (Homo sapiens) (P08684 whole entry, looked up): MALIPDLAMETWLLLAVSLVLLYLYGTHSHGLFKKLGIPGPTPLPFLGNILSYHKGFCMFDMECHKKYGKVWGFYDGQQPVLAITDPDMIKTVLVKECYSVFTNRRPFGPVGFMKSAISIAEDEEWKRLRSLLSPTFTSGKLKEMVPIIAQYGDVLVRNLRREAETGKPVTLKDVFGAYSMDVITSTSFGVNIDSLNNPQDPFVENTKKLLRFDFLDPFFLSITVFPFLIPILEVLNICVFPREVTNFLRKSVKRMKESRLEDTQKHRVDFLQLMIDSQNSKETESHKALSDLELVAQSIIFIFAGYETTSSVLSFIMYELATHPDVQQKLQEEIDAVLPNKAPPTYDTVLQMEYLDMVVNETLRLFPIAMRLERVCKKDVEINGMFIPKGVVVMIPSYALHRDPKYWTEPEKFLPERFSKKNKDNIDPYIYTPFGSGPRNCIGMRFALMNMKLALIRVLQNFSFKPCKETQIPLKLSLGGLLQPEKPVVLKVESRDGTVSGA
# How it was run: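 20 nM human CYP3A4 with 25 uM Luciferin-PPXE (at KM) in 200 mM KPO4, preincubated 10 min with compound; NADPH regeneration started a 60 min RT reaction. Luciferin detected by luminescence, normalized to 57 uM ketoconazole as full inhibition.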
# [2] = Confirmation and Secondary Assay for Modulators of Hemoglobin Beta Chain Splicing at IVS2 654 locus (AID 910);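 also: HeLa cells stably carrying EGFP split by mutant beta-globin IVS2-654 intron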
# How it was run: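 HeLa cells stably expressing EGFP interrupted by β-globin IVS2-654 intron, seeded overnight in Opti-MEM/2% FCS, then treated 2 days at 37 °C. Restored splicing read as total peak GFP intensity per well by laser scanning cytometry (488 nm excitation, 500–520 nm emission); 500 nM antisense PNA as control.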
# [3] = Confirmation and Secondary Assay for Modulators of Hemoglobin Beta Chain Splicing at IVS2 705 locus (AID 930);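 also: GFP fluorescence per well restored by corrected splicing of the IVS2-705 intron in EGFP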; also: potency is read from the fitted curve at half-maximal effect
# How it was run: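 Assay measures total GFP intensity per well in HeLa EGFP-705 cells after 2 days with compound; mis-splicing normally truncates EGFP, so fluorescence indicates corrected splicing.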
# [4] = qHTS Assay for Lipid Storage Modulators (AID 1519; calls by dose curve); settings: Drosophila S3 cells, BODIPY lipid droplet/cell ratio, laser cytometry, cells loaded with oleic acid; for activity change, negative = inhibition: at 57.5 µM (top of the series)
# How it was run: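 Cells seeded at 5,000 per well were treated with compounds over a concentration series and loaded with oleic acid (400 uM, as added). Lipid droplet fluorescence (488 nm excitation, 500-530 nm channel) was read by laser-scanning cytometry and normalized to 20 uM Triacsin C.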
# [5] = molecular target: Ubiquitin carboxyl-terminal hydrolase 1 (Homo sapiens) (UniProt O94782); assay: Inhibitors of USP1/UAF1: Pilot qHTS (AID 504865); also: nearly all actives have a fitted effect of over 35% in size; also: potency is read from the fitted curve at half-maximal effect;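 as to activity change, negative = inhibition: rhodamine fluorescence freed from ubiquitin-rhodamine substrate followed over time; top concentration of the series differs between compounds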
# Chain of Ubiquitin carboxyl-terminal hydrolase 1 (Homo sapiens) (O94782 whole entry, looked up): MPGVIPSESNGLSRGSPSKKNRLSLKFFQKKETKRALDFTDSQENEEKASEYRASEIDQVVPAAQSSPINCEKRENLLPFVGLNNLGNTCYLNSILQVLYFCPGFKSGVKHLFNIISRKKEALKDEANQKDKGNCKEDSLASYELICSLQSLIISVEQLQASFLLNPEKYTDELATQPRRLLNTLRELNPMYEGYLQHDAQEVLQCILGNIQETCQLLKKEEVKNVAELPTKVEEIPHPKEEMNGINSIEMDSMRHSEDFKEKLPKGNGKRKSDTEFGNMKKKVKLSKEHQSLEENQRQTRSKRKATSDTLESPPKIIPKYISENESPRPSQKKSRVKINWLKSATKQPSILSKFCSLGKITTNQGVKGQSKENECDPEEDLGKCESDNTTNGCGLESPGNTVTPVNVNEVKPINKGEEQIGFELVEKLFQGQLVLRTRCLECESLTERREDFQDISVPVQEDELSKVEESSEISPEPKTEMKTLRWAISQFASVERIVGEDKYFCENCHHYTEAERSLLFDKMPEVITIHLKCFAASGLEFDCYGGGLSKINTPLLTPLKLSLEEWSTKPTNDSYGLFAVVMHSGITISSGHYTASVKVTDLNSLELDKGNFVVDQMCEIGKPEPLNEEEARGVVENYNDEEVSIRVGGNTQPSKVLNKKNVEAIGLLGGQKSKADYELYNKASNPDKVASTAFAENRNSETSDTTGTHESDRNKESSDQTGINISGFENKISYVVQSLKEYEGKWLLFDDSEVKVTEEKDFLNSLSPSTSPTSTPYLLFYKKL
# How it was run: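 USP1/UAF1 complex (1nM) preincubated with compound 15 min at room temperature, then Ub-Rho substrate (150nM final) added. Fluorescence read kinetically at 480/540 nm, 6 reads every 60 seconds. Buffer: 50mM HEPES pH 7.8, 0.5mM EDTA, 0.1 mg/ml BSA, 1mM TCEP, 0.01% Tween-20.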
# [6] = molecular target: Cytochrome P450 3A4 (Homo sapiens) (UniProt P08684); assay: qHTS Assay for Activators of Cytochrome P450 3A4 (AID 885); also: nearly all actives have a fitted effect of over 65% in size
# How it was run: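 Steps: enzyme/substrate mix dispensed; compound added, 10 min RT; NADPH regeneration solution added, 60 min RT; luciferin detection buffer stops reaction; 20 min later luminescence measured.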
# [7] = molecular target: DNA dC->dU-editing enzyme APOBEC-3G (Homo sapiens) (UniProt Q9HC16); assay: qHTS for inhibitors of Vif-A3G interactions: Validation (AID 588379)
# Chain of DNA dC->dU-editing enzyme APOBEC-3G (Homo sapiens) (Q9HC16 whole entry, looked up): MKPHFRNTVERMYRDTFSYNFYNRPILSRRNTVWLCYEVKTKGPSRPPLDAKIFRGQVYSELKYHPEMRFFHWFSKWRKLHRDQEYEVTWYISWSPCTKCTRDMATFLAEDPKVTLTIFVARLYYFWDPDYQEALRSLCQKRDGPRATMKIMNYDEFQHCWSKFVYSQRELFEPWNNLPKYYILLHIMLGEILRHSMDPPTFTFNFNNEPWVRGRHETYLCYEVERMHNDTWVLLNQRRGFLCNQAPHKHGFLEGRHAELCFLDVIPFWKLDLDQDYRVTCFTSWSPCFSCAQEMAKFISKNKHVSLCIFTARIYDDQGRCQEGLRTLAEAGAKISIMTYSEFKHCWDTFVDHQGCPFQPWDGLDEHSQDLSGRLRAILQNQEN
# How it was run: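 HeLa cells stably expressing Vif and A3G-eYFP, 700 cells/well, incubated overnight at 37 deg C, then exposed to compound overnight at 37 deg C. Inhibition of Vif-mediated degradation read as increased yellow fluorescence (Ex 488/Em 500-530) by laser-scanning cytometry.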
# [8] = measured here: cell count channel max response
# [9] = measured here: lipid channel max response
SMILES,Potency [1],Potency [2],Potency [3],"activity change, negative = inhibition [4]","max response [4, 8] [%]","max response [4, 9] [%]",Potency [5],Potency [6],outcome [7]
OCC1CCCN2CCCCC12 (stereo not drawn),inactive,inactive,inactive,1.09% (inactive),-1.96,1.94,inactive,–,–
N#C/C(=C\c1cccc(O)c1)C(=O)O,inactive,inactive,inactive,5.07% (inactive),0.883,7.48,inactive,–,–
CC1O[C@@H](OC2CC[C@@]3(C=O)C4CC[C@]5(C)C(C6=CC(=O)OC6)CC[C@@]5(O)C4CC[C@]3(O)C2)C(O)C(O)C1O (stereo partly drawn),inactive,inactive,inactive,2.77% (inactive),-0.564,4.22,inactive,–,–
CC(=O)C1CCC2C3CCC4CC(O)CCC4(C)C3CC(O)C12C (stereo not drawn),inactive,inactive,inactive,-2.59% (inactive),3.25,2.61,inactive,–,–
COC(=O)COc1cc(Cl)c(Cl)cc1Cl,inactive,inactive,inactive,2.27% (inactive),13.1,15.5,inactive,–,–
C[C@]12CCC3C(C=CC4=CC(=O)CC[C@]43C)C1CC[C@]2(O)CCC(=O)O (stereo partly drawn),inactive,inactive,inactive,1.44% (inactive),28.8,34.1,inactive,–,–
COC[C@]12CN(C=O)C3C4C(OC)C1[C@@]3(C1CC3(O)C(OC)C(O)C4(OC(C)=O)C1C3OC(=O)c1ccccc1)[C@@H](OC)CC2O (stereo partly drawn),inactive,inactive,inactive,-0.123% (inactive),-6.49,-7.99,inactive,–,–
CC1OC(O[C@@H]2C(O)CC(O[C@@H]3C(O)C[C@@H](OC4CC[C@]5(C)[C@H](CC[C@H]6[C@@H]5CC[C@]5(C)C(C7=CC(=O)OC7)C(O)C[C@@]65O)C4)OC3C)OC2C)CC(O)C1O (stereo partly drawn),inactive,–,1 µM (active),10.1% (inactive),12.5,20.2,inactive,–,–
CC1CC2CC(=O)C3CCCN4CCCC2[C@]34C1 (stereo partly drawn),inactive,inactive,inactive,3.72% (inactive),9.37,11.3,inactive,–,–
O=C1NC(=O)C(=O)C(=O)N1,inactive,inactive,inactive,2.7% (inactive),15,19.9,89.1 µM (active),–,–
C=C1C2CCC3[C@@](CC[C@@H]4C(C(=O)O)CC(OC5OC(CO)C(OS(=O)(=O)O)C(OS(=O)(=O)O)C5OC(=O)CC(C)C)C[C@]34C)(C2)C1O (stereo partly drawn),inactive,–,inactive,1.97% (inactive),-12,-7.92,inactive,–,–
C[C@]12CCC(=O)C=C1CCc1ccc(O)cc12,–,inactive,inactive,-0.872% (inactive),-10.5,-4.41,inactive,inactive,–
COc1c2c(cc3c1OCO3)C13C=CC(OC)CC1N(C2)CC3O (stereo not drawn),–,inactive,–,11.5% (inactive),12.8,26.7,inactive,inactive,–
CC(N)[C@@H](O)c1ccccc1 (stereo partly drawn),inactive,inactive,inactive,6.04% (inactive),11.6,28.2,inactive,–,–
CN1C2CC3CC1C(O3)C2O (stereo not drawn),inactive,–,inactive,1.96% (inactive),-4.71,-5.52,inactive,–,–
C[C@@]12CCC(Cl)C[C@H]1CCC1C2CC[C@]2(C)C(=O)CCC12 (stereo partly drawn),inactive,–,inactive,8.24% (inactive),9.07,21.6,inactive,–,–
NNCc1ccccc1,–,inactive,–,14.8% (inactive),5.74,20.3,inactive,inactive,–
COC(=O)COc1ccc(Cl)cc1Cl,inactive,inactive,inactive,8.24% (inactive),0.885,8.23,inactive,–,–
COc1c(CC=C(C)C)c2c(c3oc(=O)c(-c4ccc(O)cc4)c(O)c13)C=CC(C)(C)O2,–,inactive,–,3.02% (inactive),14.5,15.5,79.4 µM (active),inactive,–
CC1(C)N([O-])[N+](=O)C1(C)Br (stereo not drawn),inactive,inactive,inactive,1.13% (inactive),-4.64,-5.74,inactive,–,–
O=c1cccc2n1CC1CC2CN(CCO)C1 (stereo not drawn),inactive,–,–,3.63% (inactive),9.42,15.7,–,–,inactive
CC1C(=O)OC2C(O)C34C5OC(=O)[C@@]3(OC3OC(=O)[C@H](O)[C@]34C(C(C)(C)C)C5O)[C@]12O (stereo partly drawn),–,inactive,inactive,0.291% (inactive),13.6,14.3,inactive,–,–
Cc1cc(OC(=O)N2CCCCC2)c(C(C)C)cc1[N+](C)(C)C,–,–,inactive,8.28% (inactive),17.5,31.1,inactive,–,–
O=c1ccc2cc(OC3OC(CO)C(O)C(O)C3O)c(O)cc2o1 (stereo not drawn),–,–,–,-4.17% (inactive),-25.8,-27.2,–,–,inactive
